Experimental data reported in PubChem BioAssay AID1852 (Sanford-Burnham Center for Chemical Genomics, 2009).
Hit rate of the full screen: of about 2,500 compounds, about 1,100 (44%) were called active. The set was probably picked from earlier hits. This is one part of the list. A number with no mark means an inactive call.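 The calls were made as follows: active = inhibition above 50% at 4 µM in the single-point screen; inactive = inhibition of 50% or less.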

Assay: TNF-a-driven NF-kB reporter inhibitors, primary screen, selectivity assay for NOD1/NOD2 signaling inhibitor project, cell-based, HEK293T NF-kB-Luc, luminescence (AID 1852)
Conditions: TNF-a induced, 14 h, at 4 µM, hits give high values

| SMILES | inhibition |
| --- | --- |
| C=C1C(=O)O[C@@H]2C[C@@H](C)[C@@H]3C=CC(=O)[C@@]3(C)[C@@H](OC(C)=O)[C@H]12 | 101% (active) |
| Nc1ncc(Br)cc1S(=O)(=O)Nc1cc(C(F)(F)F)cc(C(F)(F)F)c1 | 78% (active) |
| Cc1ccc(-c2csc(NC3OC(=O)c4ccccc43)n2)cc1 (configuration not stated) | 74.1% (active) |
| CCc1ccccc1OCC(=O)Nc1nc(-c2cccnc2)cs1 | 15.7% |
| COc1ccc(C(=O)Nc2nnc(S(=O)(=O)N(C)Cc3ccc(F)cc3)s2)cc1OC | -1% |
| O=C(Nc1ccc(N2CCN(Cc3ccccc3F)CC2)cc1)c1ccc([N+](=O)[O-])o1 | 20% |
| C/C=C/Cn1c(SCc2ccc(C)cc2)nc2c1c(=O)[nH]c(=O)n2C | 18.9% |
| CCn1c(SCC(=O)Nc2ccc(OC)cc2)nc2nc3c(cc2c1=O)CCCC3 | -16.7% |
| O=C(COC(=O)/C=C/C(=O)OCC(=O)Nc1ccccc1F)Nc1ccccc1F | 33.2% |
| CCCCN1/C(=C/c2ccc3ccccc3[n+]2CC)Sc2ccccc21 | 45.1% |
| COc1ccc(NC(=O)Cn2nnc(-c3ccccc3NS(=O)(=O)c3ccc(OC)cc3)n2)cc1 | 70.7% (active) |
| CCN1C(=O)/C(=C/c2nc3ccccc3c(=O)n2-c2ccc(C)cc2)c2ccccc21 | 23.6% |
| O=c1oc2ccc(Br)cc2cc1S(=O)(=O)c1ccc(F)cc1 | 68% (active) |
| Cc1ccc(CNC(=O)[C@H](C)[C@H]2C[C@]2(C)[C@H](NC(=O)OCc2ccccc2)c2ccccc2)o1 | 1.6% |
| Cc1ccccc1-n1cnc2c(sc3nc(N4CCOCC4)c4c(c32)CCCC4)c1=O | 18.7% |
| O=C(O)c1cccc(-c2ccc(/C=N/n3cnc4sc5c(c4c3=O)CCCC5)o2)c1 | -30.8% |
| CCOc1ccc(NS(=O)(=O)c2ccc3[nH]c(=O)[nH]c3c2)cc1 | 88.5% (active) |
| O=[N+]([O-])c1ccc(Sc2nccn2Cc2ccccc2)c([N+](=O)[O-])c1 | -0.6% |
| CC(=O)NC(c1cccc([N+](=O)[O-])c1)c1ccc2cccnc2c1O (configuration not stated) | 70.9% (active) |
| O=[N+]([O-])c1cc([N+](=O)[O-])c2oc(-c3ccccc3)c(Br)c2c1O | 66% (active) |
| CCCCCc1ccc(OCCCC[n+]2ccc(C)cc2)c(CCCCC)c1 | 6.6% |
| O=C(COC(=O)c1ccccc1C(=O)c1ccc(Cl)c([N+](=O)[O-])c1)NC1CCCCCC1 | 27.6% |
| Cn1c(=O)[nH]c(=O)c2c1nc(N1CCC(Cc3ccccc3)CC1)n2Cc1ccccc1 | 41.2% |
| Cc1ccc(NC(=O)c2cc3c(s2)CCCC3)cc1S(=O)(=O)Nc1ccccc1Cl | 69.1% (active) |
| COc1ccc(-n2c(C)c([N+](=O)[O-])c3ccc(O)c(CN(C)C)c32)cc1 | 84.4% (active) |
| COc1ccc(C)cc1NC(=O)c1ccccc1NS(=O)(=O)c1ccc(Cl)s1 | 87.9% (active) |
| O=C(Cc1ccc(Cl)cc1Cl)Nc1ccncc1Cl | 50% (active) |
